PubChem BioAssay (NCATS)
The source made the active and inactive calls. A call without a number means that no potency is given here. Calls come from the whole dose curve; as a rule, active = well fitted curve in the direction sought with a large enough effect; inconclusive = small, poorly fitted or top-dose-only effect, or another doubt; inactive = no such curve, though single readings can be large or run the other way.

Experiment: Validation qHTS assay for inhibitors of Activation Induced Cytidine Deaminase (AID): UDG Counterscreen signal (AID 1347427)
Conditions: biochemical UDG counterscreen, fluorescence signal; series mostly up to 115 µM
Description: Assay Provider (PI) Patricia Gearhart Ph.D.
National Institute on Aging
National Institute of Health (NIH), Bethesda, MD
Assay Provider (PI) Rahul Kohli Ph.D.
Perelman School of Medicine
University of Pennsylvania, Philadelphia, PA
Activation-Induced Deaminase (AID) is a cytosine deaminase which converts cytosine into uracil within stretches of ssDNA. The presence of uracil in DNA initiates a cascade of mutagenic DNA repair to introduce point mutations and DNA double strand breaks. Specific targeting of AID to the immunoglobulin heavy chain loci (Igh) promotes mutagenesis in the antibody variable region for somatic hypermutation (SHM) or switch regions leading to class switch recombination (CSR). However, AID also plays a role in accumulating unnecessary mutations across the genome. Mis-targeting of AID results in the initiation of tumor development and leads to greater drug resistance among cancer cells when continually expressed. To identify an AID inhibitor, a small molecule library will be screened in collaboration with NCATS core facility at NIH. To confirm biological function, inhibitors will be examined in an in vitro murine B-cell activation assay and subsequent secondary validation screens. Top molecules will be further screened to identify inhibitory efficacy against a wild type primary splenocytes assay. Using these approaches, we hope to identify a small molecule with great efficacy and low toxicity for use as a molecular probe to further characterize AID's intricacies, or even as a therapeutic.
A FRET based analysis of cytosine deamination, was developed to identify potential inhibitors of AID catalytic activity. This screen has two signal output, Read 1 evaluates the AID inhibition response. The second readout (Read 2) evaluates UDG response and is uses as a counterscreen to exclude false positive inhibitors. Inhibition in AID and inactivity in the UDG signal is the desired outcome for this assay.
SEQUENCE No. (e.g., 1, 2, 3, etc.); […] (e.g., Cells, Incubation, Reagent, etc.); VALUE; DESCRIPTION
1a; Reagent; 3 uL; [4/3x] 1 uM AID/2.67 U/mL UDG
1b; Reagent; 3 uL; 2 U/mL UDG
1c; Reagent; 3 uL; 1 uM AID
2a; Compound; 46 nL; Follow-up plates (0.64 uM - 10 mM)
2b; Control; 46 nL; ATA ([…] - 10 mM)
3; Time; 10 min; incubation at room temperature
5; Time; 4 hr; incubation at room temperature
6; Reagent; 4 uL; [2x] 250 mM NaOH
7; Time; 15 sec; centrifuge at 1000 rpm
8; Time; 30 min; incubation at room temperature
9a; Detection; fluorescence (Read 1: AID); EnVision (PerkinElmer) plate reader, 540 excitation and 590 emission filters
9b; Detection; fluorescence (Read 2: UDG); EnVision (PerkinElmer) plate reader, 560 excitation and 665 emission filters
NOTES (numbers refer to sequence above)
1a; Reagents were dispensed in a medium-binding black solid-bottom Greiner plates (789176F) using a BioRptr liquid dispenser. Dispense 3 uL of [4/3x] 1 uM AID (provided by Kohli lab) and [4/3x] 2 U/mL UDG (NEB M0280L) into columns 1, 2, 5 to 48.
1b; Dispense 3 uL of [4/3x] 2 U/mL UDG into column 3.
1c; Dispense 3 uL of [4/3x] 1 uM AID into column 4.
2b; 10 mM Aurintricarboxylic Acid (Sigma A1895) (ATA, 8-point, n = 2, 1:2.5 dilution in column 2) double pin-transferred (Dip Factor = 2) using the Kalypsys (Wako USA) pintool equipped with a 1536 pinhead for a [final] range of 186 nM - 114 uM.
3; Room temperature incubation.
4; Dispense 1 uL of substrate mixture from the Kohli lab [4x] […] DJC20 and [4x] 250 nM DJC23 into columns 1 to 48 .
5; Room temperature incubation.
6; Dispense 4 uL of substrate mixture [2x] 250 mM NaOH into columns 1 to 48.
7; Centrifugation step to remove bubbles.
8; Room temperature incubation
9a; Fluorescence signal (column label AID) was read using the EnVision plate reader. Excitation filter = 540(8) nm, barcode = 311; Emission filter = 590(20) nm, barcode = 217; Mirror = D555, barcode = 405.
9b; Fluorescence signal (column label UDG) was read using the EnVision plate reader. […]

SMILES | Potency
O=C1Nc2ccc(I)cc2/C1=C/c1cc(Br)c(O)c(Br)c1 | inactive
NC1(C(=O)O)CCCCC1 | inactive
COc1cc(/C=C(\C#N)C(=O)Nc2nnc(C(F)(F)F)s2)ccc1OCc1ccc(C(F)(F)F)cc1C(F)(F)F | inactive
O=c1[nH]ccc2c(O)cccc12 | inactive
NC(=O)CNCCC(c1ccccc1)c1ccccc1 | inactive
CCCC[C@@]1(C2CCCC2)Cc2cc(OCC(=O)O)c(Cl)c(Cl)c2C1=O | inactive
C[C@H]1CC2C3CCC4=CC(=O)C=C[C@]4(C)[C@@]3(Cl)[C@@H](O)C[C@]2(C)[C@@]1(O)C(=O)CO (stereo not given in full) | inactive
Cc1nc(N=Nc2ccc(C(=O)O)cc2)c(COP(=O)(O)O)c(C=O)c1O | inactive
COc1ccc(CCn2nnnc2C2(c3ccc(C)cc3)CC2)cc1 | inactive
CCCCCCCCCC[Si](C)(C)CCC(=O)NC(Cc1ccc(C)cc1)c1ccccc1 (stereo not given) | inactive
Nc1ncnc2c1c(-c1ccc(Oc3ccccc3)cc1)cn2C1CCCC1 | inactive
CC(C)(C)NCC(O)COc1cccc2[nH]c(=O)[nH]c12 (stereo not given) | inactive
NC1C=CC=C(C(=O)O)C1 (stereo not given) | inactive
NS(=O)(=O)c1cccc2c1c([N+](=O)[O-])cc1nc(O)c(O)nc12 | inactive
C[C@@H](NCCc1ccc(O)cc1)[C@@H](O)c1ccc(O)cc1 | inactive
CC(=O)/C(C)=N/O | inactive
CC(=O)N[C@@H](Cc1c[nH]c2ccccc12)C(=O)OCc1cc(C(F)(F)F)cc(C(F)(F)F)c1 | inactive
COc1ccc(-c2cc3ncc(C)n3c(Nc3ncccc3C(N)=O)n2)cc1OC | inactive
CN(C)S(=O)(=O)c1ccc2c(c1)/C(=C/c1cc3c([nH]1)CCCC3)C(=O)N2 | inactive
CCCn1c(=O)c2[nH]c(-c3ccc(S(=O)(=O)O)cc3)nc2n(CCC)c1=O | inactive

SMILES | Potency
CCCCS(=N)(=O)CC[C@H](N)C(=O)O (stereo not given in full) | inactive
NCCCCN=C(N)N | inactive
C=CC[C@H](N)C(=O)O | inactive
O=C(O)CCC(=O)N1CCCC1C(=O)O (stereo not given) | inactive
CCCCCCC/C=C\CCCCCCCCC(=O)O | inactive
N[C@H](C(=O)O)[C@H](Cc1ccccc1)C(=O)O | inactive
COc1ccccc1N1CCN(CCCCN2C(=O)c3ccccc3C2=O)CC1 | inactive
CC(C)C[C@H](NC(=O)C1OC1C(=O)O)C(=O)NCCCCN=C(N)N (stereo not given in full) | inactive
CC(N)(Cc1ccc(O)cc1)C(=O)O (stereo not given) | inactive
COC(=O)C(N)Cc1ccc(Cl)cc1 (stereo not given) | inactive
CC(=O)O[C@H]1Cc2ccccc2N(C(N)=O)c2ccccc21 | inactive
NC[C@@H]1O[C@H](c2ccccc2)Cc2c1ccc(O)c2O | inactive
CC(=O)O[C@H]1CC2(C)[C@@H](C[C@@H](O)[C@H]3[C@@]4(C)CC[C@@H](O)[C@@H](C)[C@@H]4CC[C@@]32C)C1=C(CCC=C(C)C)C(=O)O (stereo not given in full) | inactive
C[N+](C)(C)CC=O | inactive
N#Cc1cc2nc(O)c(O)nc2cc1[N+](=O)[O-] | inactive
COc1ccccc1N1CCN(CCN(C(=O)c2ccc(F)cc2)c2ccccn2)CC1 | inactive
NCCNS(=O)(=O)c1cccc2c(Cl)cccc12 | inactive
NCC(O)c1ccc(O)c(O)c1 (stereo not given) | inactive
O=C(O)CCC/C=C\C[C@@H]1[C@@H](/C=C/[C@H](O)C2Cc3ccccc3C2)[C@@H](F)C[C@@H]1O | inactive
CCCCCCN(CCCCCC)C(=O)Cc1c(-c2ccc(F)cc2)[nH]c2ccccc12 | inactive
